# Records with an inconclusive call do not appear. A number with no mark means an inactive call. Active and inactive are the calls of the source. Calls follow the shape of the dose curve; as a rule, active = well fitted inhibition curve with a large enough effect; inconclusive = small, poorly fitted or top-dose-only effect; inactive = no such curve, though single readings can be large or run the other way.
# Assay: qHTS screen for inhibitors of ELG1-dependent DNA repair in human embryonic kidney (HEK293T) cells expressing luciferase-tagged ELG1: MMS Viability Assay for probe SAR
# Settings: HEK293T ELG1-luc + MMS viability, CellTiter-Glo, 16 h; series mostly up to 46.1 µM; activity change, negative = lower viability: at the top concentration
# From the text: Cancer cells divide rapidly compared to normal cells in the body. During cell division, cancer cells need to duplicate their genome by DNA replication. The failure of genome duplication leads to cancer cells' death. Therefore, inhibitors of DNA replication could specifically kill cancer cells. Based on this concept, many chemotherapeutic agents were developed and have been used to treat cancer patients. However, there are a limited number of agents available in the clinical setting, and some of those that do exist have low efficacy and severe side effects. Therefore, if we can find the compounds that effectively block DNA replication either by directly damaging DNA or by inhibiting other cellular mechanisms, the options for cancer treatment will be broadened. With this in mind, we developed a quantitative high-throughput ELG1-luciferase reporter gene assay. Small molecules that specifically block ELG1 function in response to DNA damage can be identified by monitoring the suppression of luciferase activity. Since ELG1 defines a pathway for repairing DNA damage, agents blocking ELG1 function can be used to sensitize cancer cells to chemotherapeutic agents whose mechanism of action involves the induction of DNA damage. Cytotoxicity of the active compounds in the ELG1 qHTS assay with MMS stimulation (AID 493125) was assessed using the CellTiter-Glo Luminescent Cell Viability Assay kit (Promega, USA). CellTiter-Glo measures the intracellular ATP present in metabolically active cells using Ultra-Glo as the luciferase to detect ATP levels. In brief, the luciferase in the buffer catalyzes the oxidation of luciferin to oxyluciferin and light which is dependent on ATP. […] DMSO and wells with media alone were used as positive and negative controls, respectively. Inactivity to this assay is the desirable outcome. NIH Molecular Libraries Probe Production Network [MLPCN] NIH Chemical Genomics Center [NCGC] MLPCN Grant: R03 MH092164 Assay Provider: Kyungjae Myung, NHGRI, NIH
# ELG1-luc HEK293T cells will be seeded in 1536-well plates at a density of 2,000 cells/well. Approximately 5 hours after plating, compounds will be added to the plate by pin tool transfer and MMS will be added by FRD dispenser (final concentration of MMS = 10 µM). 16 hours following the addition of the compounds, cell viability will be measured using CellTiter Glo.
SMILES,"activity change, negative = lower viability [%]",Potency
COc1cc(-c2nc(Nc3ccc(F)c(F)c3)c3ccccc3n2)cc(OC)n1,-75.3,
Fc1cc(Nc2nc(-c3ccncc3)nc3ccccc23)ccc1-c1ccnc(C(F)(F)F)c1,-11.2,
COc1ccc(-n2c(C)c(C(C)=O)c3ccccc32)cc1,,inactive
Fc1cc(Nc2nc(-c3ccncc3)nc3ccccc23)ccc1-c1cccc(OC(F)(F)F)c1,,18.7 µM (active)
COc1ccc(Nc2nc(-c3ccncc3)nc3ccccc23)cc1F,6.58,
Cc1nc2ccc(Nc3nc(-c4ccncc4)nc4ccccc34)cc2s1,-3.61,
Fc1ccc(-c2ccc(Nc3nc(-c4ccncc4)nc4ccccc34)cc2F)c(Cl)c1,,18.7 µM (active)
COC(=O)c1ccc(Nc2nc(-c3ccncc3)nc3ccccc23)cc1OC,3.72,

# From PubChem BioAssay AID686922 (National Center for Advancing Translational Sciences (NCATS), 2013)
